{"source": "paper PMC7819943", "about": "“Rice protein-binding microarrays: a tool to detect cis-acting elements near promoter regions in rice”", "note": "Over roughly 68,000 sequences, “fluorescence intensity (a.u.)” has its median near 9,100; the highest 2% begin near 16,000. Only a selection was taken, and the highest values are over-represented in it overall."}
{"target": "OsWRKY34 (Oryza sativa, UniProt Q0JBA9 1-250)", "sequence (Q0JBA9 entry or part of it)": "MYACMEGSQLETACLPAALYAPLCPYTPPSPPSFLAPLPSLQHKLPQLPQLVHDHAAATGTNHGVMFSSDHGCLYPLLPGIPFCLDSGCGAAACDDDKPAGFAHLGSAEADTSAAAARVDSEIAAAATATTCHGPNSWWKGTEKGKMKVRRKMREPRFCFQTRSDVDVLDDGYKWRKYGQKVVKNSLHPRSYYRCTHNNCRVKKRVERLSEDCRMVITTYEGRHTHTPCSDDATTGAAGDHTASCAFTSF", "test": "protein-binding microarray (RPBM); PBS, 2% BSA, 51.3 ng/ul salmon testes DNA, 50 uM zinc acetate, 200 nM TF, 25 C, 1 h; high values mean tight binding", "conditions": "protein: recombinant; tags: N-terminal polyhistidine and DsRed monomer fusion (pET32a); label: CyDye5-dUTP incorporated in the synthesized complementary strand; 3' TTTTT single-stranded linker to array surface; dsDNA, one strand shown", "procedure,_shortened": "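Polyhistidine-tagged DsRed fusions of transcription factors, joined at the N-terminus, were expressed in E. coli BL21-CodonPlus and isolated on Ni–NTA. They were incubated at 200 nM for 1 h at 25 °C on a custom Agilent array, double-stranded and BSA-blocked, in PBS with 2% BSA, salmon testes DNA and 50 µM zinc acetate. The binding signal is per-feature fluorescence intensity (arbitrary units) read on an Axon 4000B scanner after washing.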"}
{"sequence": "TCCTTTTGCTTTCTTTCTTTTGTGTTTTTCAAATTTCTACCGGAGTCACCTAGTGCAG", "binding signal": "9810 fluorescence intensity (a.u.)"}
{"sequence": "TAATTTTTATAGGCCTGTTCATATTTTCTACCGTTGATTTCGGAGTCACCTAGTGCAG", "binding signal": "10300 fluorescence intensity (a.u.)"}
{"sequence": "AATTCTCGTCTTCTCGGAGGTTTCTGAGGGGAGGGAGAGGCGGAGTCACCTAGTGCAG", "binding signal": "8480 fluorescence intensity (a.u.)"}
{"sequence": "GGCCCCACGTTTCATCCTCACGACCGTGTCCAACCCAGGGCGGAGTCACCTAGTGCAG", "binding signal": "10300 fluorescence intensity (a.u.)"}
{"sequence": "AGGGAATTTCCCGTTCTTGCGCTCCTGGATTTCTTGCCCACGGAGTCACCTAGTGCAG", "binding signal": "9560 fluorescence intensity (a.u.)"}
{"sequence": "ACCATATGCATCTGAATTTGTTCTGAGTATACTCCATTTCCGGAGTCACCTAGTGCAG", "binding signal": "10600 fluorescence intensity (a.u.)"}
{"sequence": "CTATCGTCATCCTCGCGATCGCCGCATTCATCCATCCACTCGGAGTCACCTAGTGCAG", "binding signal": "12800 fluorescence intensity (a.u.)"}
{"sequence": "AAGGTGGTGGGGCAGGTGGAGCGGGTGGTCGGGGCGACGCCGGAGTCACCTAGTGCAG", "binding signal": "11300 fluorescence intensity (a.u.)"}
{"sequence": "AGCGGTTTCTTGGTTGGGGTTTAGTGTCTGCATTGGATATCGGAGTCACCTAGTGCAG", "binding signal": "18200 fluorescence intensity (a.u.)"}
{"sequence": "ACTTTTTCCGAACCAAAATGGACTTCTTCCTTACGGTTACCGGAGTCACCTAGTGCAG", "binding signal": "8390 fluorescence intensity (a.u.)"}
{"sequence": "CGTCGGTGTGGTATGCTTGTCGCGCGGCGGCGCGGCCGTACGGAGTCACCTAGTGCAG", "binding signal": "8790 fluorescence intensity (a.u.)"}
{"sequence": "TGGGGTCATGTTTGTACTTTGGCAACTGGTCGACTTCATACGGAGTCACCTAGTGCAG", "binding signal": "18400 fluorescence intensity (a.u.)"}
{"sequence": "CTGCCTCGCTGCCGCCTGCCGTCTCCCCGGGCCCATCTTTCGGAGTCACCTAGTGCAG", "binding signal": "8210 fluorescence intensity (a.u.)"}
{"sequence": "CTGGACGCGGTCCTGCACGACACATGCATCATCTCCTCAACGGAGTCACCTAGTGCAG", "binding signal": "8570 fluorescence intensity (a.u.)"}
{"sequence": "TCAAAACGGCCCACTCGCCGCCCGCCACGTGTCCGACCCGCGGAGTCACCTAGTGCAG", "binding signal": "8920 fluorescence intensity (a.u.)"}
{"sequence": "CAATTCACGCCACCCGCTCCGCCTCTCGCCGCCTCGACCGCGGAGTCACCTAGTGCAG", "binding signal": "11000 fluorescence intensity (a.u.)"}
{"sequence": "ATCGTTATCTATTGCCGTATGTTATTTCGTTGTTCCGTCTCGGAGTCACCTAGTGCAG", "binding signal": "8920 fluorescence intensity (a.u.)"}
{"sequence": "CACAGATCCACTCCATTGCTTCACTACTGCTTTGCTTTTGCGGAGTCACCTAGTGCAG", "binding signal": "11000 fluorescence intensity (a.u.)"}
{"sequence": "TGAATTTGTGGTTTTTTTTGGGGAGGGTTTTTTTTTTCTTCGGAGTCACCTAGTGCAG", "binding signal": "34600 fluorescence intensity (a.u.)"}
{"sequence": "TGCACTAGTATGTATGACGTTGACTGTTTTTTTAAGGACGCGGAGTCACCTAGTGCAG", "binding signal": "10200 fluorescence intensity (a.u.)"}
{"sequence": "CTAGGACATCATTTTGTTTGTCGTGTGTGCGCAACTGTTTCGGAGTCACCTAGTGCAG", "binding signal": "8160 fluorescence intensity (a.u.)"}
{"sequence": "TGCGAGTTCGTCGCCGCCTCCGCCGATCTCCATCAGGCGACGGAGTCACCTAGTGCAG", "binding signal": "9610 fluorescence intensity (a.u.)"}
{"sequence": "TTATTTTCTCCACTCACTACTTGTTCGTTTAGCAATTTGTCGGAGTCACCTAGTGCAG", "binding signal": "8750 fluorescence intensity (a.u.)"}
{"sequence": "GCGGTGATGACAGACGGGAGAGGGAGGGTTTTTTTTGTTACGGAGTCACCTAGTGCAG", "binding signal": "18200 fluorescence intensity (a.u.)"}
{"sequence": "GAATTATTAGGGAGAAAGGAGTTGCAGGGTGGGGATTGTTCGGAGTCACCTAGTGCAG", "binding signal": "8330 fluorescence intensity (a.u.)"}
{"sequence": "GGTGTGTTTGGCAAATGAGTTATGAGAGGTGTGATTGTTACGGAGTCACCTAGTGCAG", "binding signal": "8860 fluorescence intensity (a.u.)"}
{"sequence": "AGAATTCCGATCGCCACCCCGCGGTTCTGCTCTCGCCGGCCGGAGTCACCTAGTGCAG", "binding signal": "9150 fluorescence intensity (a.u.)"}
{"sequence": "GATATGCATTTTCCCTGCTTTCCCTGCTTTTCCCCTTTTTCGGAGTCACCTAGTGCAG", "binding signal": "16400 fluorescence intensity (a.u.)"}
{"sequence": "ATGGGTTGGTAGAGGGGAGGGAACGCGCGACGGTGGCGAGCGGAGTCACCTAGTGCAG", "binding signal": "8740 fluorescence intensity (a.u.)"}
{"sequence": "ATCCTGCGATTCCACCATATCCAATCCTCGTATCTTGGGTCGGAGTCACCTAGTGCAG", "binding signal": "8310 fluorescence intensity (a.u.)"}
{"sequence": "AGTTGGCTATAATATATTTCTTCTCTCTCTATCTCTCATTCGGAGTCACCTAGTGCAG", "binding signal": "17700 fluorescence intensity (a.u.)"}
{"sequence": "GGGGTGTTTGGTTGAGGGGTGGGTGGGATGGATTGGTCCTCGGAGTCACCTAGTGCAG", "binding signal": "32300 fluorescence intensity (a.u.)"}
{"sequence": "CCGCTGGCCCTTGTTGACACCTTGACTACGAAATGTATTCCGGAGTCACCTAGTGCAG", "binding signal": "8980 fluorescence intensity (a.u.)"}
{"sequence": "GGCCTATATATAACCATTGCTGTTGCCCTAAGAATGAATGCGGAGTCACCTAGTGCAG", "binding signal": "9380 fluorescence intensity (a.u.)"}
{"sequence": "ACCTCTAACCGCCACTAGTTTTTTATACTCTTCTCTATAGCGGAGTCACCTAGTGCAG", "binding signal": "8470 fluorescence intensity (a.u.)"}
{"sequence": "GCTAGGTCAACTTTGCTCTCAGCTCTCGCTCCCGATGCCACGGAGTCACCTAGTGCAG", "binding signal": "9760 fluorescence intensity (a.u.)"}
{"sequence": "TGGATGGCCTTTTGTCTCTTTGTATATTATATATTTAGTTCGGAGTCACCTAGTGCAG", "binding signal": "8260 fluorescence intensity (a.u.)"}
{"sequence": "TTTTTGTTTTCTCAATTCGCGAATTTAATGCTTTTGTGTACGGAGTCACCTAGTGCAG", "binding signal": "9750 fluorescence intensity (a.u.)"}
{"sequence": "TCGCCGTTCGCTGGTATATGCCGTTGTCTTGGAATCATCTCGGAGTCACCTAGTGCAG", "binding signal": "11100 fluorescence intensity (a.u.)"}
{"sequence": "TCTTCTTCCATGGTCTTTTCTAGATAAGGCTCTCTAATGTCGGAGTCACCTAGTGCAG", "binding signal": "8620 fluorescence intensity (a.u.)"}
{"sequence": "CTGCCTGTCCCTTTCCTGCATCCATCCATCCATCTTGATCCGGAGTCACCTAGTGCAG", "binding signal": "10600 fluorescence intensity (a.u.)"}
{"sequence": "TATTTGACGCCGTTGATTTTTTTAAATATGTTTGACCGTTCGGAGTCACCTAGTGCAG", "binding signal": "11000 fluorescence intensity (a.u.)"}
{"sequence": "CTGTGTTTTCTATTTTTCTCTGTTTTACATCTATCTTCTTCGGAGTCACCTAGTGCAG", "binding signal": "19100 fluorescence intensity (a.u.)"}
{"sequence": "GTTTTCTTTCTTTTTTTTTTCCACCTGTCGCACTGTACATCGGAGTCACCTAGTGCAG", "binding signal": "11800 fluorescence intensity (a.u.)"}
{"sequence": "CCACGATCACATTCACCTCCCATCCCACGACGTTGCTCTCCGGAGTCACCTAGTGCAG", "binding signal": "8850 fluorescence intensity (a.u.)"}
{"sequence": "TTTTTACACGCGTTTTTTTTACATTGTCGTTTTTTTTTTGCGGAGTCACCTAGTGCAG", "binding signal": "13500 fluorescence intensity (a.u.)"}
{"sequence": "GTTGTGGGTTTTCGTATTTAATGTTTGACTGTCTATTTTACGGAGTCACCTAGTGCAG", "binding signal": "17300 fluorescence intensity (a.u.)"}
{"sequence": "ATACTAGGCTGTATCTCTCTCGCTCTCTTGTTGTTCCCTCCGGAGTCACCTAGTGCAG", "binding signal": "18200 fluorescence intensity (a.u.)"}
{"sequence": "ATTTCTAACTTTTTTTCCCATTGTTTTGTTTGTCTTATTTCGGAGTCACCTAGTGCAG", "binding signal": "8920 fluorescence intensity (a.u.)"}
{"sequence": "ACGCCCGCTTGATCCGCCTGCTGCGCGCGCGCGAGTTTTTCGGAGTCACCTAGTGCAG", "binding signal": "9160 fluorescence intensity (a.u.)"}
{"sequence": "TTCACGTGTGTTTTGTGTAGTTTTCTACCAGTTTGTTGAACGGAGTCACCTAGTGCAG", "binding signal": "8470 fluorescence intensity (a.u.)"}
{"sequence": "TTCCTCCGTTTTTTTTATTCCTGCAACTAAAAGGTATTCTCGGAGTCACCTAGTGCAG", "binding signal": "8860 fluorescence intensity (a.u.)"}
{"sequence": "CTGAAAATTTTGTGCGCTCACACCATGTGCTACATTTGTCCGGAGTCACCTAGTGCAG", "binding signal": "10700 fluorescence intensity (a.u.)"}
{"sequence": "AGTTTTGGGGTGAATTCAATTGAGGTTGCTACAGTTTAATCGGAGTCACCTAGTGCAG", "binding signal": "8760 fluorescence intensity (a.u.)"}
{"sequence": "TTCACAATGTAAGCCATTCTAGCATTTTCCATATTTATATCGGAGTCACCTAGTGCAG", "binding signal": "8240 fluorescence intensity (a.u.)"}
{"sequence": "GGCGCCGTCGTCTTCTTTCCCACGCCGCCGCCGCCGTCAACGGAGTCACCTAGTGCAG", "binding signal": "8600 fluorescence intensity (a.u.)"}
{"sequence": "AATCACCTCCCTTATCTTACCTGCATGACAAATGCCTCGACGGAGTCACCTAGTGCAG", "binding signal": "8590 fluorescence intensity (a.u.)"}
